Rows were chosen to be rich in hits. Some 19% of all compounds tested hit in one or more screens of this group.
IL-1B inflam inh – inflammasome signaling inhibition, IL-1 beta readout | 4.7% of 360,000 active | activity change, % at 57.5 µM | THP-1 LPS/ATP IL-1B secretion, AlphaLISA, 16 h; active compounds read low; in the data active = activity change below about -50%; inconclusive = mostly about -30% to -49%
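THP-1 cells pretreated 1 hr with compounds (up to 57.5 uM final), then stimulated with LPS (250 ng/mL final) plus ATP (1.25 mM final); secreted IL-1B measured by AlphaLISA after 16 hr, decreased signal indicating inhibition.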
ASM inhibitor – human S-ASM enzyme inhibition; Potency, µM (titrated, usually from 57.5 µM), hits mostly inhibitors; placental ASM, HMU-PC fluorogenic substrate, 60 min; 0.006% of 340,000 active
Target sequence (P17405 47-631 limits assumed): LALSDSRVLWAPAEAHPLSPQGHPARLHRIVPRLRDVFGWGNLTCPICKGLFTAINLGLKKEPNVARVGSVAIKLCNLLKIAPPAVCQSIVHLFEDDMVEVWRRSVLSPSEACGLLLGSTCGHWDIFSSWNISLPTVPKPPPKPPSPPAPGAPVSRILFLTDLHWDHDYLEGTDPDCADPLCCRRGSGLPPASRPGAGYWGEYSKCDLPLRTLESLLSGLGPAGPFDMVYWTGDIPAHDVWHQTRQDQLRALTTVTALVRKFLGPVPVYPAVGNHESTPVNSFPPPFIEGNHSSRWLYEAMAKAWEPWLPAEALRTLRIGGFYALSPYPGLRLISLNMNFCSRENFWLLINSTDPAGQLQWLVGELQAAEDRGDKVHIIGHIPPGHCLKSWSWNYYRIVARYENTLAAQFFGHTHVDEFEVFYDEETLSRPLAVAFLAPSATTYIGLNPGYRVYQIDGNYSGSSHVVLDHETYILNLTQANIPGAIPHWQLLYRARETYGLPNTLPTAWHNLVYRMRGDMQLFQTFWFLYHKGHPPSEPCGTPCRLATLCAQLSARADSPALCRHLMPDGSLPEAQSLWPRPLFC
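HMU-PC0 cleavage (9 uM final) by human placental ASM, 60 min at 37 °C following 10 min compound exposure at RT; stopped at pH 10, fluorescence Ex 386/Em 447 nm.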
TDP1 cell noCPT – qHTS for Inhibitors of human tyrosyl-DNA phosphodiesterase 1 (TDP1): qHTS in cells in absence of CPT; DT40 Tdp1-/- hTDP1 cells, no CPT, ATP luminescence, 48 h; Potency, µM (top dose mostly 46.2 µM), actives largely listed as inhibitors; 15% of 420,000 active; also: nearly all actives have a fitted effect of over 55% in size
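DT40 Tdp1-/-;hTDP1 cells, no CPT (DMSO vehicle only), 400 cells/well; compounds pin-transferred; ≥48 hr, 37 °C; CellTiter-Glo 30 min RT dark, luminescence read.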
TGFb inhibitor – blocks TGF-b signaling; HepG2 CAGA-GFP TGF-b/SMAD3 reporter, GFP fluorescence, 18 h; TGF-beta stimulated, 500 pg/mL final; Potency, µM (highest dose often 46.1 µM), actives largely listed as inhibitors; 1.2% of 410,000 active; also: nearly all actives have a fitted effect of over 65% in size
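TGF-beta reporter screen: HEPG2 CAGA-GFP, 1% FBS, 500 pg/mL TGF-beta final, 18 h; per-cell GFP summed per well; curves fitted and categorized by class.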
HepG2 tox – HepG2 cytotoxicity, counter-screen for TGF-b inhibitors; HepG2 CAGA-GFP viability, ATP luminescence, 18 h; Potency, µM (titrated, usually from 46.1 µM), actives largely listed as cytotoxic; 0.76% of 410,000 active; AID 588856
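CellTiter-Glo luminescence gave cytotoxicity after 18 hours at 37 degrees C. The cells were HepG2 CAGA-GFP in 1% FBS DMEM, stimulated with 500 pg/mL TGF-beta after compound addition. %Activity was normalised to no-cell wells (complete cell-killing) and DMSO (no toxicity), and curves were fitted and classified.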
DT40 TDP1 CPT – growth inhibition of DT40 Tdp1-/-;hTDP1 cells with camptothecin (screen for TDP1 inhibitors); chicken DT40 Tdp1-/-;hTDP1 cells + 20 nM CPT, ATP luminescence, 48 h; Potency, µM (series often up to 46.2 µM), actives largely listed as inhibitors; 12% of 420,000 active; also: nearly all actives have a fitted effect of over 55% in size
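Chicken DT40 Tdp1-/- cells stably complemented with human TDP1 were seeded at 400 cells/well in medium containing 20 nM camptothecin, exposed to pin-transferred compounds, and grown at 37 °C for at least 48 hr. Viability was read as ATP luminescence.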
A number is an active result; n = inactive; u = inconclusive; x = not tested or not shown. Unless noted, calls follow the shape of the dose curve; as a rule, active = well fitted curve in the direction sought with a large enough effect; inconclusive = small, poorly fitted or top-dose-only effect, or another doubt; inactive = no such curve, though single readings can be large; an effect the other way counts as inactive or inconclusive.

SMILES	IL-1B inflam inh	ASM inhibitor	TDP1 cell noCPT	TGFb inhibitor	HepG2 tox	DT40 TDP1 CPT
O=C(NC1CCN(Cc2ccccc2Cl)CC1)c1ccccc1	n	n	u	n	n	n
COc1cccc(C(=O)N2CCC[C@H]2C(=O)N2CCC[C@H]2C(=O)N[C@H](C)c2ccccc2)c1	n	x	n	x	x	n
CCOC(=O)[C@]12CCCC=C1N(Cc1cccc3ccccc13)C(=O)[C@H](CC(=O)NCc1cccc(C(F)(F)F)c1)C2	n	x	u	x	x	u
O=C(CN1C(=O)c2ccccc2C1=O)c1ccccc1	n	n	n	u	n	n
CSCCC(NC(=O)c1ccccc1Cl)C(=O)Nc1cccc(S(=O)(=O)N2CCCC2)c1 (stereo unspecified)	n	n	u	n	n	u
O=C(COc1ccccc1)N(Cc1cccnc1)c1nc2ccc(Cl)cc2s1	x	x	n	n	n	n
CC(C)(C)NCC(O)COc1c(F)cc(Br)cc1F (stereo unspecified)	n	n	n	n	n	n
Cc1cccc(Cn2c(-c3ccc[nH]c3=O)nc3ccccc32)c1	n	n	20.6µM	n	n	u
O=C(CSc1c2c(nc3ccc(Cl)cc13)CCCC2)NCCCN1CCOCC1	-92.9	n	u	u	n	u
Cc1[nH]nc2nc(SCC(=O)NCC3CCCO3)n(-c3ccc(Br)cc3)c(=N)c12 (stereo unspecified)	n	n	u	n	n	15µM
CC(C)NC(=S)N/N=C1\CCCCC1C1CCCCC1 (stereo unspecified)	n	n	2.91µM	u	n	5.8µM
C=CCOc1ccc2c(c1)c(=O)cc(C(=O)O)n2CC	n	n	n	n	n	n
CC(C)(C)OC(=O)[C@H]1[C@H](c2ccc([N+](=O)[O-])cc2)C2(C(=O)c3ccccc3C2=O)C2c3ccccc3C=NN21 (stereo partly specified)	n	n	18µM	u	n	u
OC1CCN(Cc2ccc3c(c2)CN(Cc2ccc(Oc4ncccn4)cc2)CCO3)CC1	x	x	n	x	x	n
O=C1[C@@H]2[C@@H]3C[C@@H]([C@H]4ON=C(c5ccc(Cl)cc5Cl)[C@@H]34)[C@@H]2C(=O)N1C1CCCCC1	-55	n	u	u	n	u
Cc1c(C(=O)NCc2cccc([N+](=O)[O-])c2)sc(=O)n1Cc1cccc(F)c1	u	x	n	n	n	u
COc1cc(CNc2ccc3[nH]c(=O)[nH]c3c2)ccc1OCc1ccc(Cl)cc1	n	n	u	11µM	n	u
CCOC(=O)CN1C(=O)C(O)(CC(=O)c2cccc(OC)c2)c2ccccc21 (stereo unspecified)	n	n	16µM	n	n	u
COc1ccc(CNc2ncc(-c3ccccc3)n2C)cc1	n	n	u	n	n	n
Cc1cccc(C(=O)N/N=C2\CS(=O)(=O)N(C)c3ccsc32)c1	n	n	13µM	n	n	20.6µM
COc1ccc(-c2ccc(CN3C(C(C)C)C(=O)N(Cc4cn(Cc5ccco5)nn4)CCS3(=O)=O)cc2)cn1 (stereo unspecified)	n	x	20.6µM	u	n	18.4µM
COc1ccc2nc(/C=N/NC(=O)CCCCCNC(=O)OC(C)(C)C)ccc2c1	n	n	18.4µM	n	n	20.6µM
Cc1ccc(S(=O)(=O)N2CCCCC2C)cc1[N+](=O)[O-] (stereo unspecified)	n	n	14.6µM	n	n	11.6µM
CCOc1c(Cl)cc(CNc2ccc3[nH]c(=O)[nH]c3c2)cc1OC	x	x	u	n	n	23µM
Cc1ccc(NC(=O)C2CC(Cl)=CCC2C(=O)O)c([N+](=O)[O-])c1 (stereo unspecified)	n	n	u	n	n	n
SMILES	IL-1B inflam inh	ASM inhibitor	TDP1 cell noCPT	TGFb inhibitor	HepG2 tox	DT40 TDP1 CPT
CCOC(=O)N1CCC(NC(=O)c2cc3c(-c4cccc(OC)c4)nn(C)c3s2)CC1	n	n	u	n	n	23µM
CC(C)CCC1(C)NC(=O)N(CC(=O)NCC(=O)Nc2ccc(F)c(F)c2F)C1=O (stereo unspecified)	n	n	n	n	n	n
O=C(Nc1cccnc1)c1cc(-c2ccco2)on1	n	n	u	n	n	9.2µM
CCOC(=O)CCCCCC(=O)Nc1ccc2c(c1)C(=O)N([C@@H](C)CO)C[C@H](C)[C@H](CN(C)C(=O)NC(C)C)OCCCC[C@H](C)O2	n	x	n	n	n	n
O=C1/C(=C/c2ccco2)CCc2ccccc21	u	n	n	n	n	n
Cc1cc(C(=O)CSc2ccc(F)cc2)cc(C)c1OC(=S)N(C)C	n	n	u	n	n	u
CCN(CC)C(=O)c1sc2c(c1C)c(=O)n(Cc1ccccc1)c(=O)n2Cc1c(C)cc(C)cc1C	x	x	21µM	u	n	u
CC1(C(=O)NS(=O)(=O)c2cccc(OC(F)F)c2)CCN1C(=O)Cc1ccsc1 (stereo unspecified)	n	x	n	n	n	n
Cc1cc(NC2CCCCC2)nc(NCc2ccccc2)n1	-74	n	4.6µM	14µM	n	4.6µM
Cc1ccc(S(=O)(=O)Nc2cccc(C(=O)NCc3cccnc3)c2)cc1F	n	n	4.61µM	u	n	u
CCN(CC)S(=O)(=O)c1ccc(NC(=O)c2ccc(Cl)nc2)cc1	n	n	23µM	n	n	u
O=C(COc1ncnc2ccc(Br)cc12)NCc1ccco1	n	n	n	n	n	u
O=S(=O)(Nc1nnc(C2CC2)s1)c1ccccc1	n	n	n	n	n	n
CCC1=Nc2cc(C(=O)NCCc3ccc(OC)c(OC)c3)ccc2Sc2ccccc21	x	x	23µM	u	n	16µM
Cc1onc(-c2c(F)cccc2Cl)c1C(=O)Nc1cc(S(=O)(=O)N2CCCCC2)ccc1O	n	n	16µM	u	n	16µM
O=C(CCl)N1CCN(S(=O)(=O)c2ccc3ccccc3c2)CC1	-99	n	5.8µM	u	n	3.3µM
O=C1OC(CN2CCOCC2)CN1N=Cc1ccc([N+](=O)[O-])o1 (stereo unspecified)	n	n	u	n	n	15µM
CC(C)(C)c1ccc(-n2ncc3c2CCCC3NC(=O)CCN2CCCC2=O)cc1 (stereo unspecified)	n	n	2.06µM	n	x	6.51µM
Cc1ccc(CNC(=O)c2ccccc2NS(=O)(=O)c2ccc(Cl)nc2)cc1	n	n	n	16µM	n	n
CCOC(=O)CSc1nc(C)c(C(C)=O)cc1C#N	n	n	n	n	n	n
O=C(CN(c1ccccc1)S(=O)(=O)c1ccccc1[N+](=O)[O-])N1CCCC1	n	n	n	n	n	n
COc1cccc(-c2cnc(C(O)c3ccc(F)cc3C)[nH]2)c1 (stereo unspecified)	n	x	n	n	n	u
CCOC(=O)[C@@H]1[C@H]2COc3ccccc3[C@@H]2N2C(=O)N(c3ccc(Br)cc3)C(=O)[C@@]12C	n	x	u	n	n	u
CC1=C(/C=C/C(C)=C/C=C/C(C)=C/C(=O)Oc2c(C)c(C)c3c(c2C)CC[C@@](C)(CCC[C@H](C)CCC[C@H](C)CCCC(C)C)O3)C(C)(C)CCC1	x	x	n	x	x	n
CCn1cc(C(=O)N(C)Cc2ccc(OC(F)F)cc2)c(=O)c2ccc(C)nc21	n	n	n	n	n	n
COc1ccc(CNC(=O)CSc2nnc(C3CC3)n2C2CC2)cc1	n	n	n	n	n	n
O=C(Nc1ccccc1)/C(=C/c1ccccc1)c1ccccc1	n	n	11.6µM	u	n	u

Bioassay records deposited in PubChem BioAssay by National Center for Advancing Translational Sciences (NCATS).
